8 compounds from PubChem BioAssay (EPA / NIEHS) can be followed below.

“And” between values parts separate entries of the source, which are not always exact repeats. Identical values can stand only once. Inconclusive results are not listed. More than one record can exist for a structure, and the calls need not agree. The source made the active and inactive calls. Rule for the calls, unless noted: active = hit-call score of the fitted dose curve at least 0.9, where 1 is the maximum; inconclusive = response in the unintended direction; inactive = score below 0.9.

Experiment [1] can be described thus: ATG_TCF_b_cat_CIS: Attagene CIS-FACTORIAL HepG2 Assay for human T-Cell-Factor with beta-catenin (TCF/b-cat) (AID 2282965; active = hit-call score of the fitted dose curve at least 0.9, where 1 is the maximum; inactive = score below 0.9). The note with it: HepG2 TCF/beta-catenin cis-reporter transcription, actives raise or lower the signal. An outline of the steps: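 Endogenous transcription factor activity is captured through cis-promoter reporter constructs transiently introduced into human HepG2 liver cells. Induced reporter mRNA is measured after 24 h and fitted bidirectionally relative to DMSO.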

Experiment [2] is described as follows: ATG_TAL_CIS: Attagene CIS-FACTORIAL HepG2 Assay for human TAL Basal Promoter (AID 2282966; active = hit-call score of the fitted dose curve at least 0.9, where 1 is the maximum; inactive = score below 0.9;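 note: background control endpoint measuring basal TAL promoter reporter mRNA not a specific factor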). To be noted: HepG2 Attagene cis-factorial TAL promoter reporter; actives raise or lower the signal. An outline of the steps: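 Steps: transfect HepG2 with multiple reporter transcription units; dose 24 h; isolate RNA, reverse-transcribe, PCR-amplify, label with 6-FAM, digest with HpaI; resolve by capillary electrophoresis. Bidirectional fitting against DMSO baseline.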

Experiment [3] in a line: ATG_TGFb_CIS: Attagene CIS-FACTORIAL HepG2 Assay for human Transforming Growth Factor (TGF) (AID 2282967; active = hit-call score of the fitted dose curve at least 0.9, where 1 is the maximum; inactive = score below 0.9). The note with it: HepG2 Attagene CIS TGFb reporter, mRNA transcription; actives raise or lower the signal. In short, it runs like this: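 HepG2 cells transiently transfected with cis-promoter-driven multiplexed reporter units; 24 h compound exposure. Reporter mRNA measured by RT-PCR, 6-FAM labeling, HpaI digestion and capillary electrophoresis; bidirectional fit versus DMSO baseline.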

Experiment [4] can be described thus: ATG_VDRE_CIS: Attagene CIS-FACTORIAL HepG2 Assay for human Vitamin D Receptor Element (VDRE) (AID 2282968; active = hit-call score of the fitted dose curve at least 0.9, where 1 is the maximum; inactive = score below 0.9). The note with it: HepG2 VDRE cis-reporter transcription, actives raise or lower the signal. In short, it runs like this: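 In transiently transfected HepG2 liver cells, gain or loss of reporter mRNA after 24 h exposure is scored relative to DMSO, using fluorescence detection by capillary electrophoresis of RT-PCR products.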

Experiment [5] addresses Nuclear receptor subfamily 1 group I member 3 (Homo sapiens) (UniProt Q14994). Description: ATG_CAR_TRANS: Attagene TRANS-FACTORIAL HepG2 Assay for human Constitutive Androstane Receptor (CAR) (AID 2282969).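 Note: activators raise reporter mRNA above DMSO so AC50 marks induction.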 The note with it: HepG2 Attagene TRANS-FACTORIAL CAR reporter. In short, it runs like this:
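Readout is reporter mRNA induction, quantified by fluorescent primer extension and capillary electrophoresis after RT-PCR. Cells were HepG2 transiently carrying chimeric NR-Gal4 constructs with GAL4-UAS reporters, treated for 24 h; activity scored upward from DMSO.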

Experiment [6] has as its target Estrogen receptor (Homo sapiens) (UniProt P03372). Description: ATG_ERa_TRANS: Attagene TRANS-FACTORIAL HepG2 Assay for human Estrogen Receptor alpha (ERa) (AID 2282970). The note with it: HepG2 Attagene TRANS ERa GAL4 reporter, mRNA. In short, it runs like this: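 Multiplexed cell-based reporter format in HepG2: chimeric ERa-Gal4 protein drives GAL4-UAS reporter transcription. Fluorescent reporter mRNA quantified by capillary electrophoresis 24 hours after dosing; endpoint fitted as signal gain against DMSO.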

Experiment [7] has as its target Steroid hormone receptor ERR1 (Homo sapiens) (UniProt P11474). Description: ATG_ERRa_TRANS: Attagene TRANS-FACTORIAL HepG2 Assay for human Estrogen-Related Receptor alpha (ERRa) (AID 2282971). To be noted: HepG2 Attagene TRANS reporter, ERRa transactivation. An outline of the steps: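 Signal gain relative to DMSO for an ERRa-Gal4 chimeric receptor, read as reporter mRNA by RT-PCR/capillary electrophoresis. Human HepG2 liver cells, transient multiplex reporter transfection, 24 h chemical exposure.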

In experiment [8] the target is X-box-binding protein 1 (Homo sapiens) (UniProt P17861). Kind of experiment: ATG_Xbp1_CIS: Attagene CIS-FACTORIAL HepG2 Assay for human X-box Binding Protein 1 (XBP1) (AID 2282972; active = hit-call score of the fitted dose curve at least 0.9, where 1 is the maximum; inactive = score below 0.9). The note with it: HepG2 XBP1 cis-element reporter, Attagene multiplex; actives raise or lower the signal. An outline of the steps: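 HepG2 cells transiently transfected with cis-regulated multiple reporter transcription units; endogenous transcription factor activity measured 24 hours after chemical dosing. Reporter mRNA quantified by RT-PCR, 6-FAM primer extension, HpaI digestion and capillary electrophoresis; bidirectional fitting versus DMSO.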

The target of experiment [9] is Estrogen-related receptor gamma (Homo sapiens) (UniProt P62508). Description: ATG_ERRg_TRANS: Attagene TRANS-FACTORIAL HepG2 Assay for human Estrogen-Related Receptor gamma (ERRg) (AID 2282977).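 Note: hits increase reporter signal over DMSO so potencies reflect activators.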 To be noted: HepG2 Attagene TRANS reporter, ERRg transactivation. An outline of the steps:
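HepG2 cells transiently transfected with multiplexed GAL4-UAS reporter units and chimeric NR-Gal4 constructs were exposed to test chemicals for 24 h. Reporter mRNA was measured by RT-PCR, 6-FAM primer extension, HpaI digestion and capillary electrophoresis; gain-of-signal versus DMSO.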

The target in experiment [10] is Bile acid receptor (Homo sapiens) (UniProt Q96RI1). Kind of experiment: ATG_FXR_TRANS: Attagene TRANS-FACTORIAL HepG2 Assay for Farnesoid X Receptor (FXR) (AID 2282979).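 Note: hits raise reporter mRNA above DMSO so AC50 marks FXR activation.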 The note with it: HepG2 Attagene TRANS FXR-GAL4 reporter transcription. In short, it runs like this: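 After 24 h chemical treatment of transfected HepG2 cells, GAL4-UAS reporter transcripts driven by an exogenous FXR-GAL4 fusion were measured by RT-PCR and capillary electrophoresis. Increases over DMSO were fitted.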
Chain of Bile acid receptor (Homo sapiens) (Q96RI1 whole entry, looked up, the tested form may be a part): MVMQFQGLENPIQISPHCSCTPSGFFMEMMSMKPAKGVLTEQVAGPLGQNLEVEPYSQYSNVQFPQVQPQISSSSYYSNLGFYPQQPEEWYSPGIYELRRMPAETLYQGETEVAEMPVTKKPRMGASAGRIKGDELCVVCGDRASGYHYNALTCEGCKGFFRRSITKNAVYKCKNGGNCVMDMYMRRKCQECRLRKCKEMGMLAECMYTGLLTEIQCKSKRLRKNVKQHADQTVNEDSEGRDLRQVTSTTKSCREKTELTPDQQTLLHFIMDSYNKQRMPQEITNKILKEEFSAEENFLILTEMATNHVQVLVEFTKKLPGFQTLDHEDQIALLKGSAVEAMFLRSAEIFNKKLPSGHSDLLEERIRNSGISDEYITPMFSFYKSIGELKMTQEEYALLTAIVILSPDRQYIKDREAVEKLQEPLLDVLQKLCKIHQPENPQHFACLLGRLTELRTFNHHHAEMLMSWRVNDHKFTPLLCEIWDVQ

The target of experiment [11] is Hepatocyte nuclear factor 4-alpha (Homo sapiens) (UniProt P41235). Description: ATG_HNF4a_TRANS: Attagene TRANS-FACTORIAL HepG2 Assay for human Hepatocyte Nuclear Factor 4 alpha (HNF4a) (AID 2282982). The note with it: HepG2 HNF4a transactivation reporter, mRNA readout. An outline of the steps: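 Transfected HepG2 reporter cells are dosed for 24 h; reporter RNA is reverse-transcribed, amplified, fluorescently labelled and HpaI-digested before CE sizing. Positive-direction fit against DMSO.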
Chain of Hepatocyte nuclear factor 4-alpha (Homo sapiens) (P41235 whole entry, looked up): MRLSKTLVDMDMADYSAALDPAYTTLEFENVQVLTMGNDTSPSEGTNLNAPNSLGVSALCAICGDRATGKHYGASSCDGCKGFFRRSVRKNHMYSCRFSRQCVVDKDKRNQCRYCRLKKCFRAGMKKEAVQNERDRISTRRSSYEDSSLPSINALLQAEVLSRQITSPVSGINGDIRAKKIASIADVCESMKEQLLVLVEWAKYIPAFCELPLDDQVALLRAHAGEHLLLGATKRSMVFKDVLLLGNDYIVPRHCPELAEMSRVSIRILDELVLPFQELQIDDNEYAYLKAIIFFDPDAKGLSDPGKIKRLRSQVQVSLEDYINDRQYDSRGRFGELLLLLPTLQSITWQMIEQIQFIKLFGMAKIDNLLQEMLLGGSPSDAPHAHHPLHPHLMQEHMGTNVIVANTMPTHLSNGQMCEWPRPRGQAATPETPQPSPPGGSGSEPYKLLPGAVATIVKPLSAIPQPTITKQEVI

The nature of experiment [12]: ATG_M_06_TRANS: Attagene TRANS-FACTORIAL HepG2 Assay for M06 Transcription Factor (Internal Marker) (AID 2282983).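 Note: reporter transcript level by RT-PCR then capillary electrophoresis fluorescence.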 To be noted: HepG2 Attagene TRANS M06 internal marker reporter. In short, it runs like this: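 Internal-marker background readout from a multiplexed TRANS reporter system in HepG2; 24 h dosing; mRNA induction quantified by RT-PCR plus capillary electrophoresis fluorescence; DMSO as negative control and baseline.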

Experiment [13] has as its target Nuclear receptor subfamily 4 group A member 2 (Homo sapiens) (UniProt P43354). Description: ATG_NURR1_TRANS: Attagene TRANS-FACTORIAL HepG2 Assay for human Nuclear Receptor Related Protein 1 (NURR1) (AID 2282985). The note with it: HepG2 Attagene TRANS reporter, mRNA readout. An outline of the steps: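 Cells: HepG2, transiently transfected. Exposure: 24 h. Detection: fluorescence of labelled RT-PCR products separated by capillary electrophoresis; upward fit versus DMSO.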

In experiment [14] the target is Transcriptional activator Myb (Homo sapiens) (UniProt P10242). Kind of experiment: ATG_Myb_CIS: Attagene CIS-FACTORIAL HepG2 Assay for human Myeloblastosis (Myb) Proto-Oncogene Transcription Factor (AID 2282986; active = hit-call score of the fitted dose curve at least 0.9, where 1 is the maximum; inactive = score below 0.9). The note with it: HepG2 Attagene CIS-FACTORIAL Myb reporter transcription; actives raise or lower the signal. An outline of the steps: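 Fluorescence signals from capillary electrophoresis of RT-PCR-amplified reporter cDNA give the read-out. Cells: HepG2 transfected with multiple cis-regulated reporter units. Exposure lasts 24 hours; DMSO defines baseline for gain or loss of signal.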
Chain of Transcriptional activator Myb (Homo sapiens) (P10242 whole entry, looked up): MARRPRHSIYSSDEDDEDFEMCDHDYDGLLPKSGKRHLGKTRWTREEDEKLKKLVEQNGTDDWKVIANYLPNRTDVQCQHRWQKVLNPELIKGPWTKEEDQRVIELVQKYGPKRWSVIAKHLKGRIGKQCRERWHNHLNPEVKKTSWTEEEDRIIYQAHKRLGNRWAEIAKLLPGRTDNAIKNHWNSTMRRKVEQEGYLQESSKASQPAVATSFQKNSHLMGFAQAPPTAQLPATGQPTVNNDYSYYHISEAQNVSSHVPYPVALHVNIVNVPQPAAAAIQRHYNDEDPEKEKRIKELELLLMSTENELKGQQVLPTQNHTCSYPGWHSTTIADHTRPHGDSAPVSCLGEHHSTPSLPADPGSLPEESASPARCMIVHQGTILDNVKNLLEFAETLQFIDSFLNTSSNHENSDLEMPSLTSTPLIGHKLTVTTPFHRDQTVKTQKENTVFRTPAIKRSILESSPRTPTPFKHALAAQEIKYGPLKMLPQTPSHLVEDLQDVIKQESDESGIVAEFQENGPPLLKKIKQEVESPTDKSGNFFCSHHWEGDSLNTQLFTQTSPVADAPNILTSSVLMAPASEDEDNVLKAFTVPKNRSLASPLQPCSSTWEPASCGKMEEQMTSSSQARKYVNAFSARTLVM

In experiment [15] the target is Nuclear respiratory factor 1 (Homo sapiens) (UniProt Q16656). Description: ATG_NRF1_CIS: Attagene CIS-FACTORIAL HepG2 Assay for human Nuclear Respiratory Factor 1 (NRF1) Orphan Gene (AID 2282987; active = hit-call score of the fitted dose curve at least 0.9, where 1 is the maximum; inactive = score below 0.9). The note with it: HepG2 NRF1 cis-element reporter, Attagene multiplex; actives raise or lower the signal. An outline of the steps: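 Transcriptional reporter readout, one component of a 52-endpoint multiplexed HepG2 panel. Exposure 24 h; mRNA detected via RT-PCR and fluorescent capillary electrophoresis; fitting in both directions against DMSO.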
Chain of Nuclear respiratory factor 1 (Homo sapiens) (Q16656 whole entry, looked up): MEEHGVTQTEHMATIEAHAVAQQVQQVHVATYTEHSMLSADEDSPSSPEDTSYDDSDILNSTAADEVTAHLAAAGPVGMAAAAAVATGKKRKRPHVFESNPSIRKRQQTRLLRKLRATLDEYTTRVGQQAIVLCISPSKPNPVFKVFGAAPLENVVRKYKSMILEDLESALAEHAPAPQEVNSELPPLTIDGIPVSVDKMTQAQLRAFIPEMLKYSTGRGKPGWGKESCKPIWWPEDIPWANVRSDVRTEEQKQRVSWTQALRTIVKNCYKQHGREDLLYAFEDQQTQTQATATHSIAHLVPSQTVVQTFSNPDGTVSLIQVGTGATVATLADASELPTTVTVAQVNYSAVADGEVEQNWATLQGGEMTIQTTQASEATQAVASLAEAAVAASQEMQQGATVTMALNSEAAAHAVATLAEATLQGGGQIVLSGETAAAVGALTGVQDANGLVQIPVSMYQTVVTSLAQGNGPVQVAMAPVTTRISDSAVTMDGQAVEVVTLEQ

A short description of experiment [16]: ATG_M_19_TRANS: Attagene TRANS-FACTORIAL HepG2 Assay for M19 Transcription Factor (Internal Marker) (AID 2282974). To be noted: HepG2 Attagene TRANS-FACTORIAL M19 internal marker reporter. An outline of the steps: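 Measured here: internal-marker reporter transcript from HepG2 cells transfected with MRTUs, harvested at 24 h. cDNA PCR products were 6-FAM labelled by primer extension, cut with HpaI for 2 h at 37 C, and resolved by CE.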

The target of experiment [17] is Oxysterols receptor LXR-beta (Homo sapiens) (UniProt P55055). Description: ATG_LXRb_TRANS: Attagene TRANS-FACTORIAL HepG2 Assay for human Liver X Receptor beta (LXRb) (AID 2282981). The note with it: HepG2 Attagene TRANS GAL4-LXRb reporter, mRNA. In short, it runs like this:
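Cells: HepG2, transiently transfected with GAL4-UAS reporter units plus LXRb-Gal4 fusion. Treatment: 24 h. Detection: reporter mRNA by RT-PCR, 6-FAM labelling, HpaI digestion, capillary electrophoresis.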

Experiment [18] can be described thus: ATG_GAL4_TRANS: Attagene TRANS-FACTORIAL HepG2 Assay for GAL4 (Internal Marker) (AID 2282976). To be noted: HepG2 Attagene TRANS GAL4 internal marker reporter. An outline of the steps: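 Liver HepG2 line bearing multiplexed GAL4-UAS reporter constructs; 24 h chemical treatment. Transcripts were quantified as fluorescent fragments on capillary electrophoresis after RT-PCR and HpaI cut, with activity fitted upward from DMSO.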

The nature of experiment [19]: ATG_M_32_TRANS: Attagene TRANS-FACTORIAL HepG2 Assay for M32 Transcription Factor (Internal Marker) (AID 2282984).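 Note: transcript level of a background control reporter unit measured by RT-PCR and capillary electrophoresis.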 The note with it: HepG2 Attagene TRANS M32 internal marker reporter. An outline of the steps:
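Using transiently transfected HepG2 cells exposed to test chemicals for 24 h, reporter transcripts are converted to labelled cDNA fragments and quantified by capillary electrophoresis. DMSO defines the activity baseline.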

One may read the AC50 as the midpoint of the concentration-response curve, whichever way the signal moves.

Chain of Oxysterols receptor LXR-beta (Homo sapiens) (P55055 whole entry, looked up, the tested form may be a part): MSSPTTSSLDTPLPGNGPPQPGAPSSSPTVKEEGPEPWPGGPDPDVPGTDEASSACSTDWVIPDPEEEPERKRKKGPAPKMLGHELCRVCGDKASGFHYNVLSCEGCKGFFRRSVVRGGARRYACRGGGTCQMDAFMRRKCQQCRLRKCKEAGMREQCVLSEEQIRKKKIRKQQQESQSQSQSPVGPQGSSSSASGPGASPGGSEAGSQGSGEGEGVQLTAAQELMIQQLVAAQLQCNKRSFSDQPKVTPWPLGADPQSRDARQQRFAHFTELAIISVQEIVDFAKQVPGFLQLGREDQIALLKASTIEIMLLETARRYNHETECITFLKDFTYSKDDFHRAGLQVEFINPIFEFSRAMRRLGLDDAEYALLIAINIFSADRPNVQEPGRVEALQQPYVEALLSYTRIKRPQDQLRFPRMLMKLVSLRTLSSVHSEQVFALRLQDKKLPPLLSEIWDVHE
Chain of Estrogen receptor (Homo sapiens) (P03372 whole entry, looked up, the tested form may be a part): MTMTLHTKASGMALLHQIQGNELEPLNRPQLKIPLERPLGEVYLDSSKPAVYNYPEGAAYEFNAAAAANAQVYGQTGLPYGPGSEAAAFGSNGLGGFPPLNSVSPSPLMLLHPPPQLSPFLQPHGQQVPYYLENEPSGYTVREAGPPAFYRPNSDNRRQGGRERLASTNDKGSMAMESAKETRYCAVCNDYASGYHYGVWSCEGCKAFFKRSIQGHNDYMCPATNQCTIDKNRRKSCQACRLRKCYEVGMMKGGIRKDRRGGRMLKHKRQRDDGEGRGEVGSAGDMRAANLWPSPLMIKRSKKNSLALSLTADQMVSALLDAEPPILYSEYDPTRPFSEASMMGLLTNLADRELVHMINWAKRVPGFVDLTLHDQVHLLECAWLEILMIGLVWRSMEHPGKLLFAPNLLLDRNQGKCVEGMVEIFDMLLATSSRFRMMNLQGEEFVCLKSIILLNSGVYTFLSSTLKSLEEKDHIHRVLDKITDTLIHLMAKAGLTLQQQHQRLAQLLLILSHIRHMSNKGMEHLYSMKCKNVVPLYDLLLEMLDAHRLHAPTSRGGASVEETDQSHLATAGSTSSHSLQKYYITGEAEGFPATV
Chain of Nuclear receptor subfamily 4 group A member 2 (Homo sapiens) (P43354 whole entry, looked up): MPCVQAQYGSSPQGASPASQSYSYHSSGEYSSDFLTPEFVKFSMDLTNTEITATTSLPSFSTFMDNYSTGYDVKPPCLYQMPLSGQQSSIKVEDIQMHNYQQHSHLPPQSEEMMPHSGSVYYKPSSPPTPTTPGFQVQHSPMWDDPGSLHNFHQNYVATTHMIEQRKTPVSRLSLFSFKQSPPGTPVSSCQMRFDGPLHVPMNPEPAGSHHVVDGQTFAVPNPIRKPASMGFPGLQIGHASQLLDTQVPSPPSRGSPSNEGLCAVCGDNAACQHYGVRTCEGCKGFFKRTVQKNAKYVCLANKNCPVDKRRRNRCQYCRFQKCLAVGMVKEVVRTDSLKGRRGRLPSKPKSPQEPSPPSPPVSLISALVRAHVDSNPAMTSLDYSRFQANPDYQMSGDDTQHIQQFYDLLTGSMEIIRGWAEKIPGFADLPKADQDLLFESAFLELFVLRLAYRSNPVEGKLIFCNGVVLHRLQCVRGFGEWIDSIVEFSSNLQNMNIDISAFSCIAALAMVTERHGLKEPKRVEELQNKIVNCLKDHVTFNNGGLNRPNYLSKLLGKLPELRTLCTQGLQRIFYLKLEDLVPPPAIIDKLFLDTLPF
Chain of Estrogen-related receptor gamma (Homo sapiens) (P62508 whole entry, looked up, the tested form may be a part): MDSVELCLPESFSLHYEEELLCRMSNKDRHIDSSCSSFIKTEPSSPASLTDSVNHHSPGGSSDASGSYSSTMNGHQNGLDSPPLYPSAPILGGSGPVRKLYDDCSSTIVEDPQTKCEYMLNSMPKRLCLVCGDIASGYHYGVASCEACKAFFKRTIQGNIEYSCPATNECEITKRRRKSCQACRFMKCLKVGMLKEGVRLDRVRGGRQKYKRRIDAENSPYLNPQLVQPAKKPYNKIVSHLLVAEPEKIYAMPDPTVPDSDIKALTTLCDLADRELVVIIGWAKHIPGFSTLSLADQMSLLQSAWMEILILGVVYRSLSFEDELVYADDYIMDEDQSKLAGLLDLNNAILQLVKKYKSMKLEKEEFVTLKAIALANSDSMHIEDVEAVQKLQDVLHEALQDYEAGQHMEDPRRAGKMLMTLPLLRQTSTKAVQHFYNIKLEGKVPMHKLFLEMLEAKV
Chain of Nuclear receptor subfamily 1 group I member 3 (Homo sapiens) (Q14994 whole entry, looked up, the tested form may be a part): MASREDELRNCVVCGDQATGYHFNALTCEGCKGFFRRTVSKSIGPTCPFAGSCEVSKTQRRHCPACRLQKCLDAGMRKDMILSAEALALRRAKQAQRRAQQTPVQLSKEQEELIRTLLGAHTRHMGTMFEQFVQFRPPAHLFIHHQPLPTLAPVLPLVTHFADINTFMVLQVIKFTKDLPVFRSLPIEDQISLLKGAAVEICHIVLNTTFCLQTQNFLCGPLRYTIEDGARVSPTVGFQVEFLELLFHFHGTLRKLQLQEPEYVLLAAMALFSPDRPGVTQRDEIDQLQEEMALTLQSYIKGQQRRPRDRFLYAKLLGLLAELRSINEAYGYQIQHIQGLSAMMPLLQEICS
Chain of Steroid hormone receptor ERR1 (Homo sapiens) (P11474 whole entry, looked up, the tested form may be a part): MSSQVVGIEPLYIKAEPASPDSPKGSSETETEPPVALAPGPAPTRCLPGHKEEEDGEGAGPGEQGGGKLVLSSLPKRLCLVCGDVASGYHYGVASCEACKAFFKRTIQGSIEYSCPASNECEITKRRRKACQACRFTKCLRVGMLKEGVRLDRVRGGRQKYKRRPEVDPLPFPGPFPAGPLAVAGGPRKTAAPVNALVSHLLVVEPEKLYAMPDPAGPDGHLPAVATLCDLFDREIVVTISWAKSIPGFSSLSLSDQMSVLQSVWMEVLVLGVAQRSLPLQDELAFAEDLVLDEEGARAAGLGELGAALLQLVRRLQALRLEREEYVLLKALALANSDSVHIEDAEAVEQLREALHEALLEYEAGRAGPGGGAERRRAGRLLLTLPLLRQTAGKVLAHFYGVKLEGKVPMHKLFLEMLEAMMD

With `O=C(/C=C/c1ccc(O)cc1)CC(=O)/C=C/c1ccc(O)cc1`, the compound was classed as inactive in experiment [1], in [2], in experiment [3], in [5], in experiment [6] and in [7]. Besides, the outcome in experiment [8], in [9], in experiment [10], in [11], in experiment [12] and in experiment [13] was inactive. Moreover, the outcome in [14] and in [15] was inactive. For the same compound, the AC50 in experiment [4] is 5.76 µM (active).
For the compound `COc1cc(CCC(=O)CC(=O)CCc2ccc(O)c(OC)c2)ccc1O`, the outcome in experiment [1], in [2], in experiment [3], in experiment [5], in [6] and in experiment [8] was inactive. Moreover, the result in experiment [16], in experiment [9], in [10], in experiment [17], in experiment [11] and in experiment [13] was inactive. Besides, the result in [15] was inactive. Besides, the AC50 in experiment [4] was 13.7 µM (active); in [14], 67.6 µM (active).
For `O=C(O)Cc1cc(I)c(Oc2cc(I)c(O)c(I)c2)c(I)c1`, the result in [1], in [2], in experiment [6], in experiment [8], in experiment [16] and in experiment [18] was inactive. The result in experiment [17], in experiment [11], in experiment [12], in experiment [19], in experiment [14] and in experiment [15] was inactive. Also, the AC50 in [2] was 67 µM (active); in experiment [4] it was 18.1 µM (active) and 23 µM (active); in experiment [8], 34.1 µM (active); in experiment [13] it was 23.6 µM (active).
`CC(C)(C)c1cccc(C(C)(C)C)c1O`: the half-maximal activity concentration (AC50) in [1] was 173 µM (active); in [6] it was 61.4 µM (active); in experiment [8] it was 144 µM (active). The outcome in [2], in experiment [5], in [18], in experiment [10], in experiment [17] and in experiment [19] was inactive. Besides, the outcome in experiment [13], in experiment [14] and in experiment [15] was inactive.
With `CCCCCCCCOC(=O)CCCCCCCCC(=O)OCCCCCCCC`, the compound was classed as inactive in experiment [1], in [2], in [4], in [5], in [6] and in experiment [7]. Further, the compound was classed as inactive in experiment [8], in experiment [16], in experiment [18], in experiment [9], in experiment [10] and in experiment [13]. In addition, the compound was classed as inactive in experiment [14] and in experiment [15].
For `NC(=O)N1C(=O)C(C(=O)c2cc(Cl)cs2)c2cc(F)c(Cl)cc21` (stereo not drawn), the call in experiment [1], in experiment [2], in experiment [6], in [7], in experiment [16] and in [9] was inactive. The outcome in experiment [10], in [17], in [11], in [12], in [19] and in experiment [14] was inactive. The result in [15] was inactive. In addition, the AC50 is 9.88 µM (active) in [4] and 14.1 µM (active) in experiment [8].
For the compound `N#C[C@@H]1CC(F)(F)CN1C(=O)CNC1CC2CCC(C1)N2c1ncccn1` (stereo partly drawn), the call in [1], in [2], in experiment [6], in [7], in experiment [8] and in experiment [16] was inactive. The compound was classed as inactive in [18], in experiment [9], in experiment [10], in experiment [19], in experiment [14] and in experiment [15].
`CCCCCCCC(=O)O`: the result in experiment [1], in experiment [2], in experiment [4], in experiment [5], in experiment [6] and in experiment [8] was inactive. Moreover, the compound was called inactive in [16], in experiment [18], in experiment [17], in [11], in experiment [12] and in experiment [13]. Besides, the result in experiment [14] and in experiment [15] was inactive.
